The target in this assay is ELF2. Description: pooled miR-30 sensor sort-seq; sequence = guide strand. The conditions noted are these: shRNA.
Take TTGATTTTCTACTCCATTGCTG: the sensor-assay potency score (higher = more potent) stood at 0.197.

Sequence TGTCATTACAACAGGTACCTGC returned a sensor-assay potency score (higher = more potent) of 0.12. TGATATTCACAACTCTAGCTAC gave a sensor-assay potency score (higher = more potent) of -0.607. For TTTGTCTGCAGTTGACACTGTG the value was 0.266; for ATCATCATAAACCAGAACCTGG, -0.854; for TTCTTCTGCCACATCTTGCATC, -0.811.

For TTTCACTTTTGTCATCATCTAT, the sensor-assay potency score (higher = more potent) is -0.516.

In turn, TAGATCTAAAAGAAACTCCCAC came in with a sensor-assay potency score (higher = more potent) of 0.171. Turning to TTTGTCATCATCTATGACCACT, the sensor-assay potency score (higher = more potent) is -0.807. For TTGAACTGATATACAAGCCTCT the value was 0.343; for TTGTTCTTCTGCCACATCTTGC, -0.939; for TTTCACATCATGTTCTTGCTTT, 0.568.

Sequence TGATTTTCTACTCCATTGCTGG registered a sensor-assay potency score (higher = more potent) of -0.423.

Sequence TAATCTGGCACTTGGAACTGGC displayed a sensor-assay potency score (higher = more potent) of -0.333.

(Values after the OligoGym collection.)
Note: reference of the scale not given here.
